This note sets out measurements from paper PMC11006913.

What all share (test): PBM; 200 nM protein, PBS
Settings in all cases: dsDNA, one strand shown

The target in assay [1] is HESX1 (Homo sapiens, UniProt Q9UBX0 95-180, R165K).
Assay [2] has as its target SHOX (Homo sapiens, UniProt O15266 103-189).
The target of another assay is ALX4 (Homo sapiens, UniProt Q9H161 200-286, Q225E).
Assay [3] addresses HESX1 (Homo sapiens, UniProt Q9UBX0 95-180).
A further assay addresses MSX2 (Homo sapiens, UniProt P35548 130-214, R199I).
Assay [4] has as its target ALX1 (Homo sapiens, UniProt Q15699 118-204, L144V).
The target of assay [5] is ALX3 (Homo sapiens, UniProt O95076 139-225, N203Q).
Assay [6] has as its target SHOX (Homo sapiens, UniProt O15266 103-189, R173C).
Assay [7] addresses ALX1 (Homo sapiens, UniProt Q15699 118-204, L144R).
Assay [8] deals with ALX3 (Homo sapiens, UniProt O95076 139-225).
The target of assay [9] is PROP1 (Homo sapiens, UniProt O75360 56-141).
For assay [10], the target named is HESX1 (Homo sapiens, UniProt Q9UBX0 95-180, R109Q).
The target of assay [11] is PROP1 (Homo sapiens, UniProt O75360 56-141, R99H).
For assay [12], the target named is ALX3 (Homo sapiens, UniProt O95076 139-225, L168Q).
Assay [13] has as its target HESX1 (Homo sapiens, UniProt Q9UBX0 95-180, P111T).
Assay [14] addresses ALX3 (Homo sapiens, UniProt O95076 139-225, L168V).
In assay [15] the target is PROP1 (Homo sapiens, UniProt O75360 56-141, F88S).
The target in assay [16] is HESX1 (Homo sapiens, UniProt Q9UBX0 95-180, F115L).
In assay [17] the target is ALX1 (Homo sapiens, UniProt Q15699 118-204).
Assay [18] concerns the target ALX3 (Homo sapiens, UniProt O95076 139-225, N203S).

Sequence of HESX1 (Homo sapiens, UniProt Q9UBX0 95-180, P111T) (Q9UBX0 95-180 P111T): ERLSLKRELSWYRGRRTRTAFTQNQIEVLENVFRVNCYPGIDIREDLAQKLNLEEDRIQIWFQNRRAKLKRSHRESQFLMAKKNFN
Sequence of ALX1 (Homo sapiens, UniProt Q15699 118-204, L144V) (Q15699 118-204 L144V): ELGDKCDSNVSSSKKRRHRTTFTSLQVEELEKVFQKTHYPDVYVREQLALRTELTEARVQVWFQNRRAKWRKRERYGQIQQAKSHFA
Sequence of HESX1 (Homo sapiens, UniProt Q9UBX0 95-180) (Q9UBX0 95-180): as the sequence (Q9UBX0 95-180 P111T) above, with T17P counted along it
Sequence of SHOX (Homo sapiens, UniProt O15266 103-189, R173C) (O15266 103-189 R173C): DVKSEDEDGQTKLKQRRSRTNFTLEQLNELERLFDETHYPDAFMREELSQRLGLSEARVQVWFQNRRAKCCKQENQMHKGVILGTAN
Sequence of HESX1 (Homo sapiens, UniProt Q9UBX0 95-180, R165K) (Q9UBX0 95-180 R165K): as the sequence (Q9UBX0 95-180 P111T) above, with T17P, R71K counted along it
Sequence of ALX3 (Homo sapiens, UniProt O95076 139-225, L168V) (O95076 139-225 L168V): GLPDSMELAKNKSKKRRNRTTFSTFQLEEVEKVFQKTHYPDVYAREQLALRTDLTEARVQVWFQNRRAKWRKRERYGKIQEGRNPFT
Sequence of HESX1 (Homo sapiens, UniProt Q9UBX0 95-180, F115L) (Q9UBX0 95-180 F115L): as the sequence (Q9UBX0 95-180 P111T) above, with T17P, F21L counted along it
Sequence of ALX3 (Homo sapiens, UniProt O95076 139-225, L168Q) (O95076 139-225 L168Q): as the sequence (O95076 139-225 L168V) above, with V30Q counted along it
Sequence of ALX3 (Homo sapiens, UniProt O95076 139-225, N203S) (O95076 139-225 N203S): as the sequence (O95076 139-225 L168V) above, with V30L, N65S counted along it
Sequence of ALX4 (Q9H161 200-286 Q225E): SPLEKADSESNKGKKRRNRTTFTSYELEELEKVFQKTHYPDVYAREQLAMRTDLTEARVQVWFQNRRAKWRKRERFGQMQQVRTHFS
Sequence of ALX3 (Homo sapiens, UniProt O95076 139-225, N203Q) (O95076 139-225 N203Q): as the sequence (O95076 139-225 L168V) above, with V30L, N65Q counted along it
Sequence of ALX3 (Homo sapiens, UniProt O95076 139-225) (O95076 139-225): as the sequence (O95076 139-225 L168V) above, with V30L counted along it
Sequence of HESX1 (Homo sapiens, UniProt Q9UBX0 95-180, R109Q) (Q9UBX0 95-180 R109Q): as the sequence (Q9UBX0 95-180 P111T) above, with R15Q, T17P counted along it
Sequence of MSX2 (P35548 130-214 R199I): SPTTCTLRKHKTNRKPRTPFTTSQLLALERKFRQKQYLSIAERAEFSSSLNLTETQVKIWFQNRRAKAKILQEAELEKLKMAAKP
Sequence of PROP1 (Homo sapiens, UniProt O75360 56-141) (O75360 56-141): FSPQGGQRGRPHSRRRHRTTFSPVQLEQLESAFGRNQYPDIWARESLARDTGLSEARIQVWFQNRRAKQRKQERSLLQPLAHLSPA
Sequence of SHOX (Homo sapiens, UniProt O15266 103-189) (O15266 103-189): as the sequence (O15266 103-189 R173C) above, with C71R counted along it
Sequence of PROP1 (Homo sapiens, UniProt O75360 56-141, F88S) (O75360 56-141 F88S): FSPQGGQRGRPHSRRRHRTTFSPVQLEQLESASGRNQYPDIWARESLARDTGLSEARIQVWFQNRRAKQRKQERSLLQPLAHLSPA
Sequence of ALX1 (Homo sapiens, UniProt Q15699 118-204) (Q15699 118-204): as the sequence (Q15699 118-204 L144V) above, with V27L counted along it
Sequence of ALX1 (Homo sapiens, UniProt Q15699 118-204, L144R) (Q15699 118-204 L144R): as the sequence (Q15699 118-204 L144V) above, with V27R counted along it
Sequence of PROP1 (Homo sapiens, UniProt O75360 56-141, R99H) (O75360 56-141 R99H): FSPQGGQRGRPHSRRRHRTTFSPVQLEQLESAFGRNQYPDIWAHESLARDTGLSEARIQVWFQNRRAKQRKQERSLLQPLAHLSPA

For the sequence TAATTGGA, the binding signal with HESX1 [1] was 13.4 upbm affinity estimate (log intensity, higher = more binding, comparable within an allelic series); in the assay with SHOX [2] it was 12.6 upbm affinity estimate (log intensity, higher = more binding, comparable within an allelic series); with ALX4, 13.7 upbm affinity estimate (log intensity, higher = more binding, comparable within an allelic series); with HESX1 [3] it was 13.3 upbm affinity estimate (log intensity, higher = more binding, comparable within an allelic series); in the assay with MSX2 it was 13 upbm affinity estimate (log intensity, higher = more binding, comparable within an allelic series); with ALX1 [4] it was 12 upbm affinity estimate (log intensity, higher = more binding, comparable within an allelic series). For the same sequence, the binding signal in the assay with ALX3 [5] is 8.38 upbm affinity estimate (log intensity, higher = more binding, comparable within an allelic series); with SHOX [6] it was 9.96 upbm affinity estimate (log intensity, higher = more binding, comparable within an allelic series); with ALX1 [7], 11.7 upbm affinity estimate (log intensity, higher = more binding, comparable within an allelic series); with ALX3 [8], 12.7 upbm affinity estimate (log intensity, higher = more binding, comparable within an allelic series); in the assay with PROP1 [9], 11.8 upbm affinity estimate (log intensity, higher = more binding, comparable within an allelic series); in the assay with HESX1 [10] it was 9.97 upbm affinity estimate (log intensity, higher = more binding, comparable within an allelic series). Further, the binding signal was 12 upbm affinity estimate (log intensity, higher = more binding, comparable within an allelic series) in the assay with PROP1 [11]; 10.9 upbm affinity estimate (log intensity, higher = more binding, comparable within an allelic series) in the assay with ALX3 [12]; 11.9 upbm affinity estimate (log intensity, higher = more binding, comparable within an allelic series) in the assay with HESX1 [13]; 10.3 upbm affinity estimate (log intensity, higher = more binding, comparable within an allelic series) with ALX3 [14]; 7.7 upbm affinity estimate (log intensity, higher = more binding, comparable within an allelic series) with PROP1 [15]; 8.04 upbm affinity estimate (log intensity, higher = more binding, comparable within an allelic series) in the assay with HESX1 [16]. The binding signal was 12.7 upbm affinity estimate (log intensity, higher = more binding, comparable within an allelic series) with ALX1 [17] and 8.55 upbm affinity estimate (log intensity, higher = more binding, comparable within an allelic series) in the assay with ALX3 [18].
Consider AATTAAGT, for which the binding signal is 11.6 upbm affinity estimate (log intensity, higher = more binding, comparable within an allelic series) with HESX1 [1]; 11.8 upbm affinity estimate (log intensity, higher = more binding, comparable within an allelic series) with SHOX [2]; 13 upbm affinity estimate (log intensity, higher = more binding, comparable within an allelic series) in the assay with ALX4; 11.6 upbm affinity estimate (log intensity, higher = more binding, comparable within an allelic series) with HESX1 [3]; 12.2 upbm affinity estimate (log intensity, higher = more binding, comparable within an allelic series) with MSX2; 11.7 upbm affinity estimate (log intensity, higher = more binding, comparable within an allelic series) with ALX1 [4]. The binding signal in the assay with ALX3 [5] was 8.5 upbm affinity estimate (log intensity, higher = more binding, comparable within an allelic series); with SHOX [6], 9.31 upbm affinity estimate (log intensity, higher = more binding, comparable within an allelic series); in the assay with ALX1 [7], 11.4 upbm affinity estimate (log intensity, higher = more binding, comparable within an allelic series); with ALX3 [8], 12.5 upbm affinity estimate (log intensity, higher = more binding, comparable within an allelic series); in the assay with PROP1 [9], 11.3 upbm affinity estimate (log intensity, higher = more binding, comparable within an allelic series); in the assay with HESX1 [10], 8.53 upbm affinity estimate (log intensity, higher = more binding, comparable within an allelic series). Further, the binding signal with PROP1 [11] is 11.2 upbm affinity estimate (log intensity, higher = more binding, comparable within an allelic series); with ALX3 [12], 10.5 upbm affinity estimate (log intensity, higher = more binding, comparable within an allelic series); in the assay with HESX1 [13] it was 10.3 upbm affinity estimate (log intensity, higher = more binding, comparable within an allelic series); with ALX3 [14], 10 upbm affinity estimate (log intensity, higher = more binding, comparable within an allelic series); with PROP1 [15] it was 7.71 upbm affinity estimate (log intensity, higher = more binding, comparable within an allelic series); with HESX1 [16], 7.65 upbm affinity estimate (log intensity, higher = more binding, comparable within an allelic series). Besides, the binding signal was 12.3 upbm affinity estimate (log intensity, higher = more binding, comparable within an allelic series) with ALX1 [17] and 8.69 upbm affinity estimate (log intensity, higher = more binding, comparable within an allelic series) in the assay with ALX3 [18].
On to GGAGCGCA, for which the binding signal was 6.3 upbm affinity estimate (log intensity, higher = more binding, comparable within an allelic series) with HESX1 [1]; 7.21 upbm affinity estimate (log intensity, higher = more binding, comparable within an allelic series) with SHOX [2]; 6.37 upbm affinity estimate (log intensity, higher = more binding, comparable within an allelic series) in the assay with HESX1 [3]; 7.1 upbm affinity estimate (log intensity, higher = more binding, comparable within an allelic series) with SHOX [6]; 6.4 upbm affinity estimate (log intensity, higher = more binding, comparable within an allelic series) in the assay with HESX1 [10]; 6.31 upbm affinity estimate (log intensity, higher = more binding, comparable within an allelic series) in the assay with HESX1 [13]. In addition, the binding signal in the assay with HESX1 [16] is 6.34 upbm affinity estimate (log intensity, higher = more binding, comparable within an allelic series).
With AATTAAAT, the binding signal in the assay with HESX1 [1] was 11.5 upbm affinity estimate (log intensity, higher = more binding, comparable within an allelic series); with SHOX [2], 11.5 upbm affinity estimate (log intensity, higher = more binding, comparable within an allelic series); with ALX4 it was 13.1 upbm affinity estimate (log intensity, higher = more binding, comparable within an allelic series); in the assay with HESX1 [3], 11.6 upbm affinity estimate (log intensity, higher = more binding, comparable within an allelic series); in the assay with MSX2, 12.4 upbm affinity estimate (log intensity, higher = more binding, comparable within an allelic series); with ALX1 [4], 11.5 upbm affinity estimate (log intensity, higher = more binding, comparable within an allelic series). For the same sequence, the binding signal with ALX3 [5] was 8.52 upbm affinity estimate (log intensity, higher = more binding, comparable within an allelic series); in the assay with SHOX [6] it was 9.35 upbm affinity estimate (log intensity, higher = more binding, comparable within an allelic series); with ALX1 [7], 11.3 upbm affinity estimate (log intensity, higher = more binding, comparable within an allelic series); with ALX3 [8], 12.5 upbm affinity estimate (log intensity, higher = more binding, comparable within an allelic series); with PROP1 [9], 11.6 upbm affinity estimate (log intensity, higher = more binding, comparable within an allelic series); in the assay with HESX1 [10], 8.88 upbm affinity estimate (log intensity, higher = more binding, comparable within an allelic series). The binding signal was 11.4 upbm affinity estimate (log intensity, higher = more binding, comparable within an allelic series) in the assay with PROP1 [11]; 10.5 upbm affinity estimate (log intensity, higher = more binding, comparable within an allelic series) with ALX3 [12]; 10.3 upbm affinity estimate (log intensity, higher = more binding, comparable within an allelic series) with HESX1 [13]; 10.2 upbm affinity estimate (log intensity, higher = more binding, comparable within an allelic series) with ALX3 [14]; 7.81 upbm affinity estimate (log intensity, higher = more binding, comparable within an allelic series) with PROP1 [15]; 7.97 upbm affinity estimate (log intensity, higher = more binding, comparable within an allelic series) in the assay with HESX1 [16]. In addition, the binding signal in the assay with ALX1 [17] is 12.2 upbm affinity estimate (log intensity, higher = more binding, comparable within an allelic series); with ALX3 [18] it was 8.68 upbm affinity estimate (log intensity, higher = more binding, comparable within an allelic series).
